# Sampled rows, rich in hits. Any-hit rate of the full collection: about 7.4%.
# NPC1 prom act – activates the NPC1 promoter; Huh7 NPC1 promoter luciferase reporter, 24 h; Potency, µM (top dose mostly 9.22 µM), without a hit: at the top dose activation, actives largely listed as activators; 2.4% of 320,000 active; AID 485313; further: % of control where 0% means no effect; nearly all actives have a fitted effect of over 60% in size
#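 Readout is luciferase luminescence, reflecting NPC1 promoter activation in stably transfected Huh7 cells after 24 h compound exposure at 37 °C in reduced-serum medium with 10% FBS.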
# Rab9 prom act – activators of Rab9 promoter; 2.8% of 320,000 active; Huh7 Rab9 promoter-luciferase reporter, luminescence, 24 h; AID 485297; Potency, µM (doses to about 9.22 µM), inactives show at the top dose activation, negative = inhibition, hits mostly activators; further: % of control where 0% means no effect; nearly all actives have a fitted effect of over 60% in size
#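 Huh7 cells stably carrying a Rab9 promoter-luciferase reporter, 1500 cells per well in OP-MEM I with 10% FBS, treated with compound 24 hours at 37C. Luciferase activity read by luminescence after 10 minutes with Amplite reagent.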
# FLuc modulator – inhibits or activates purified firefly luciferase, miR-21 counter-screen | 6.9% of 360,000 active | Potency, µM (titrated, usually from 57.5 µM), for the others: at the top dose activity change, negative = inhibition, most hits filed as inhibitors | P08659 | purified FLuc, Km substrates, luminescence inhibition;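 further: plate controls were vehicle for no effect and reference inhibitor for full effect; nearly all actives have a fitted effect of over 55% in size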
# Target sequence (P08659 whole entry, looked up): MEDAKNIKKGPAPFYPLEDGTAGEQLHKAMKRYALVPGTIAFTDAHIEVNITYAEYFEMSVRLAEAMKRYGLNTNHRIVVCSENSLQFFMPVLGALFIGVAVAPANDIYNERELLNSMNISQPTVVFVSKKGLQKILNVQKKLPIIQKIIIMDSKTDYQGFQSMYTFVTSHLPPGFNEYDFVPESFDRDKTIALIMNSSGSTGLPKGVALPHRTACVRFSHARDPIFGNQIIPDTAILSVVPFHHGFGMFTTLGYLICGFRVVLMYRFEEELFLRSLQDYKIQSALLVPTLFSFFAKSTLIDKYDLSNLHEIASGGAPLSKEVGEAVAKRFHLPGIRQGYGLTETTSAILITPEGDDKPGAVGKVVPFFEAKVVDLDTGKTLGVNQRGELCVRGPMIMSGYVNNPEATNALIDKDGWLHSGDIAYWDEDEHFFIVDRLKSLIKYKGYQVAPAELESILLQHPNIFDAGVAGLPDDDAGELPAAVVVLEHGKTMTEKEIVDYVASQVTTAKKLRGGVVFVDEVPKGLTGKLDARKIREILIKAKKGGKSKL
#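 Biochemical qHTS of compounds, final roughly 60 µM downward over six points, against 10 nM purified firefly luciferase using Km concentrations of substrates (10 uM D-luciferin, 10 uM ATP) in Tris acetate pH 7.5 buffer; luminescence output.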
# ELG1 genotoxic – induces genotoxicity in HEK293T cells with luciferase-tagged ELG1 | HEK293T ELG1-luciferase reporter, luminescence, 16 h | Potency, µM (doses to about 46 µM), for the others: at the highest dose activity change, positive = activation, most hits filed as activators | AID 504466 | 1.3% of 330,000 active; further: % of control where 0% means no effect; nearly all actives have a fitted effect of over 60% in size
#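 Reporter readout depends on ELG1 protein level, which increases with genetic stress. After 16 hr compound exposure at 37 °C, luciferase activity was quantified using ONE-Glo.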
# SMN2 splice up – enhancers of SMN2 splice variant expression. Potency, µM (titrated, usually from 46.1 µM), without a hit: top-dose activity change, positive = activation, hits mostly activators. 2.8% of 210,000 active. HEK293 SMN2-luciferase splicing reporter, luminescence, 30-36 h. AID 1458; further: % of control where 0% means no effect; nearly all actives have a fitted effect of over 55% in size
#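 HEK293 cells carry an SMN2 minigene-luciferase reporter in which exon 7 inclusion puts luciferase in frame. Cells were seeded at 2000 cells/well, attached for 10-12 hours, then exposed to compounds for 30-36 hours at 37C before ONE-Glo luminescence.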
# Numbers without * were called inactive; ? = inconclusive; / = not tested or not shown; [ ] = another dose, or the depositor's remark. The call rests on the fitted dose curve; in most records, active means well fitted curve in the direction sought with a large enough effect; inconclusive means small, poorly fitted or top-dose-only effect, or another doubt; inactive means no such curve, though single readings can be large; an effect the other way counts as inactive or inconclusive. Potency means the concentration at half of the fitted maximal effect.
SMILES,NPC1 prom act,Rab9 prom act,FLuc modulator,ELG1 genotoxic,SMN2 splice up
CCCn1nc(NC(=O)c2cccs2)c2cc3cc(C)ccc3nc21,6%,-1%,6.7µM*,-3%,/
O=C(NC1CCCC1)c1cc2ccccc2o1,28%,?,?,?,/
Cc1cccc2sc(NNC(=O)c3ccc4c(c3)OCCO4)nc12,5%,6%,?,-2%,0%
COc1ccc(-c2cn3c(n2)sc2cc(C(=O)Nc4ccc(F)cc4Cl)ccc23)cc1,/,/,19µM*,/,?
COC(=O)/C=C1\S/C(=N/N=C/c2ccccc2)NC1=O,2%,-3%,6µM*,0%,6%
NNC(=O)c1ccc(OCc2nc3ccccc3[nH]2)cc1,/,/,/,/,-15%[9.22 µM]
COc1ccc(C(=O)N2CCCCC2CCN2CCCCC2)cc1 (configuration not stated),/,/,0%,/,2%
CCc1ccc(-c2csc(NC(=O)C3=COCCO3)n2)cc1,0.89µM*,0.79µM*,8.5µM*,?,/
Cc1nn2c(C)c(C(=O)N3CCN(c4ccccc4)CC3)cnc2c1-c1ccccc1,/,/,-4%,/,/
O=C(Cc1ccc(Cl)cc1)N/N=C1\CCCc2ccccc21,-6%,-6%,-3%,-4%,-21%
Oc1c(Br)cc(Br)cc1CN(Cc1cc(Br)cc(Br)c1O)C1CCCCC1,/,/,/,/,-5%[9.22 µM]
O=S(=O)(NCCc1ccc(Cl)cc1)c1ccc(N2CCCCS2(=O)=O)cc1,/,/,-1%,/,/
Oc1ccc(F)cc1-c1cc(-c2ccc3c(c2)OCCO3)n[nH]1,3.2µM*,1.8µM*,2.4µM*,?,13µM*
Cc1ccccc1-c1nnc(Cc2ccccc2)o1,4µM*,4µM*,11µM*,?,11µM*
CCCn1c(C)nc2c(NCc3ccccc3)nc(C)nc21,/,/,/,/,-31%
Nc1c(C(=O)Nc2ccccc2)sc2ncc([N+](=O)[O-])cc12,?,?,2%,9%,/
CCCC(=O)Nc1ccc(-c2nc3cc(C)c(C)cc3o2)cc1,0.35µM*,0.35µM*,1.1µM*,?,11µM*
Cc1cc(C)c(NC(=O)Cn2c(=O)n(-c3cccc(C(F)(F)F)c3)c(=O)c3c(C)c(C)sc32)c(C)c1,/,/,3%,/,-5%
Cn1c(=O)oc2cc(S(=O)(=O)N3CCCC(C(=O)NCCc4ccc(Cl)cc4)C3)ccc21 (configuration not stated),/,/,1%,/,19%
COc1ccc(-c2cc3ncc(C)n3c(Nc3ncccc3C(N)=O)n2)cc1OC,-10%[46.1 µM],-17%[46.1 µM],/,/,/
C=Cc1ccc(Cn2c(=O)n(CC3CCC(C(=O)NC(C)C)CC3)c(=O)c3sccc32)cc1 (configuration not stated),/,/,-1%,/,/
O=C(O)CCC(=O)NNC(=O)c1ccc(-c2ccccc2)cc1,-1%,1%,19µM*,2%,26%
Cn1ccc2cc(S(=O)(=O)N3CCCC(C(=O)NCc4ccc(F)cc4)C3)ccc21 (configuration not stated),/,/,-7%,/,/
O=C(Nc1ccccc1)N1CC2(CCN(S(=O)(=O)c3ccccc3)CC2)C1,/,/,/,/,21%
Cc1ccccc1-c1noc(C2CCCCC2)n1,-1%,9%,17µM*,13%,-6%
SMILES,NPC1 prom act,Rab9 prom act,FLuc modulator,ELG1 genotoxic,SMN2 splice up
NC(=O)C1CCN(c2nc(-c3ccc(C(F)(F)F)cc3)cs2)CC1,/,/,17µM*,/,/
O=C(CCCOc1ccc(Cl)cc1)N1CCCCCC1,12%,12%,-3%,16µM*,20%
COc1ccc(CCNC(=O)CCc2c(C)nc3c4cccnc4nn3c2C)cc1OC,/,/,-4%,/,-1%
COc1ccc(-c2cc(C)nc3c(-c4ccccc4)cnn23)cc1,0.5µM*,0.56µM*,0.67µM*,0.65µM*,?
N#C/C(=C\c1ccc(O)c([N+](=O)[O-])c1)c1nc2ccccc2s1,-2%,0%,13µM*,-9%,-58%
COc1ccc(CNc2oc(-c3ccccc3)nc2C#N)cc1,10%,13%,?,?,7%
COc1ccc(OCc2cc(C(=O)N3CCOCC3)no2)c(Cl)c1,1.6µM*,1.4µM*,6.7µM*,18µM*,/
O=C(CCCC(=O)OCC(=O)c1cccs1)Nc1ccc(Oc2ccccc2)cc1,1%,-2%,21µM*,-3%,5%
Cc1c(C(=O)N2CCCC2)oc2c1-c1nn(CC(=O)NCc3ccccc3Br)cc1CC2,/,/,-19%,/,/
O=c1cc(-c2ccco2)oc2ccc(Cl)cc12,27%,25%,-6%,?,18%
O=C(COC(=O)c1ccco1)Nc1ccc2c(c1)OCCO2,-3%,1%,2.4µM*,1%,-1%
Cc1ccccc1OCCOc1cccc(/C=N/NC(=O)Cc2nnc(N)s2)c1,1.6µM*,0.45µM*,?,-1%,5µM*
Clc1ccc(SCc2nc3ccccc3[nH]2)cc1,?,?,9.5µM*,-3%,11%
O=C(Nc1sc2c(c1C(=O)O)CCC2)c1ccc(F)cc1,18%,29%,17µM*,1%,-10%
CCn1ccc(C(=O)NC2CCCC2)n1,2%,8%,1%,7%,/
Cc1cccc(NC(=O)CSc2cc(C)c3ccccc3n2)c1,/,/,-18%,/,8.9µM*
Cc1cccc(CNC(=O)C2CCN(c3nnc(-n4c(C)ccc4C)s3)CC2)c1,/,/,-8%,/,8%
O=C(COC(=O)c1ncc(Cl)c(Cl)c1Cl)c1ccc(Cl)s1,10%,4%,12µM*,1%,17%
CC(C)(C)c1ccc(C(=O)Nc2ccc(Oc3cccnc3)nc2)cc1,-26%,-40%,8.5µM*,-10%,/
CCc1nnc(SC(CC)C(=O)Nc2ccc(OC)c(Cl)c2)c2cc3occc3n12 (configuration not stated),/,/,-11%,/,/
O=C(Nc1nc2c(F)cccc2s1)c1ccco1,1.1µM*,1.1µM*,4.8µM*,7.3µM*,/
O=C(c1cccc(F)c1)N1CCC[C@@]2(CCN(Cc3nccs3)C2)C1,/,/,/,/,-12%
O=C(Nc1cccc(-c2nc3ncccc3o2)c1)c1sc2ccccc2c1Cl,?,?,1.3µM*,-1%,-5%
COc1ccccc1-c1ccc(Nc2cccc(C(F)(F)F)c2)nn1,2%,20%,4%,-1%,-9%
C=C(C)CSc1nc(N)c(C#N)c(-c2ccc(C)cc2)c1C#N,/,/,15µM*,/,2%
CC(C)(C)c1ccc(-c2nc(NCc3cccnc3)c3ccccc3n2)cc1,?,21%,3.4µM*,?,25µM*
NC(=O)c1ccc(NC(=O)COC(=O)/C=C/c2ccc3c(c2)OCO3)cc1,2%,3%,12µM*,7%,/
CCOc1ccc(N2C(=O)CS(=O)(=O)C23C(=O)N(Cc2cccc(Cl)c2)c2ccccc23)cc1 (configuration not stated),/,/,3%,/,/
C=C(C)C(O)/C=C/c1ccc(Br)cc1 (configuration not stated),/,/,/,/,-4%

# Bioassay records deposited in PubChem BioAssay by National Center for Advancing Translational Sciences (NCATS).
